Measurements from PubChem BioAssay (NCATS).
Records with an inconclusive call do not appear. A call without a number means that no potency is given here. Calls of active or inactive are those of the source. Calls come from the whole dose curve; as a rule, active = well fitted inhibition curve with a large enough effect; inconclusive = small, poorly fitted or top-dose-only effect; inactive = no such curve, though single readings can be large or run the other way.

molecular target: Retinal dehydrogenase 2 (Homo sapiens) (UniProt O94788); assay: qHTS for Inhibitors of the Aldehyde Dehydrogenase Family (ALDH1A2) Confirmation screens (AID 2061314); conditions: ALDH1A2 enzyme inhibition qHTS confirmation; series mostly up to 45.9 µM; note: nearly all actives have a fitted effect of over 65% in size
Potency is the fitted concentration of half-maximal effect.

Structure (SMILES)	Potency
OC/C=C/C=C/[C@H]1Cc2cc(O)cc(O)c2O1	inactive
Cn1cc(Nc2cnccc2C(=O)O)c2cccnc21	inactive
C=C1C(=O)OC2CC(C)=C(C(C)CCCO)C(O)C12 (stereo not drawn)	inactive
Clc1ncoc1-c1c[nH]c2ccccc12	inactive
CC1=CC(=O)C(=C(C)C)CC2C(C)(O)CCC12O (stereo not drawn)	inactive
COc1ccc(-c2c(-c3cc(C(=O)O)ccn3)ncn2C)cc1	28.3 µM (active)
O=C(OC1C=C(CO)C2C(OC3OC(CO)C(O)C(O)C3O)OC=CC12O)c1ccc(O)cc1 (stereo not drawn)	inactive
COc1ccc(-c2ccn(CC[C@](C)(C(=O)NO)S(C)(=O)=O)c(=O)c2)c(F)c1	5.65 µM (active)
Cc1ccc(NC(=O)N2CCN(c3nc(N)nc4sc(-c5cccnc5)nc34)CC2)cc1	14.1 µM (active)
O=C(O)c1cc(O[C@@H]2O[C@H](CO[C@@H]3OC[C@@H](O)[C@H](O)[C@H]3O)[C@@H](O)[C@H](O)[C@H]2O)c2ccccc2c1O	2.46 µM (active)
CC1=C2CC3C(CCC3(C)O)C(C)(O)CC2OC1=O (stereo not drawn)	inactive
Cn1cc(-c2ccncc2)c(-c2ccc(OCc3ccc4ccccc4n3)cc2)n1	inactive
O=C1NC(=O)C(c2cn(-c3ccccc3)nc2-c2ccc(F)cc2)N1 (stereo not drawn)	inactive
Oc1ccc(Nc2nc(-c3ccc(Cl)cc3)cs2)cc1	inactive
CC1(C)O[C@@]2(C)CC[C@@H]1C[C@@H]2OC1OC(CO)C(O)C(O)C1O (stereo partly drawn)	inactive
CC(CC(C)O[C@@H]1O[C@H](CO)[C@@H](O)[C@H](O)[C@H]1O)OC(=O)/C=C/c1ccc(O)cc1 (stereo partly drawn)	inactive
C=CC(=O)Nc1cccc(Nc2nc(Nc3ccc(Oc4ccnc(C(=O)NC)c4)cc3)ncc2F)c1	inactive
Nc1cccc(CNC(=O)c2ccc(Oc3ccc(OCc4cccc(F)c4)cc3)nc2)c1	inactive
O=C(O)c1cn(C2CC2)c2cc(N3C[C@@H]4C[C@H]3CN4)c(F)cc2c1=O	inactive
C/C=C/C=C/c1cc2c(C=O)c(O)c(CC=C(C)C)cc2o1	10.1 µM (active)
COc1cc2ncc(-c3ccccc3)nc2cc1OC	inactive
COc1cc([C@H]2c3cc(O)c(OC)cc3C[C@@H](CO[C@@H]3O[C@H](CO)[C@@H](O)[C@H](O)[C@H]3O)[C@@H]2CO)ccc1O	inactive
CC(C)=C1CC2C(CCC2(C)O)C(C)(O)CC1=O (stereo not drawn)	inactive
